Assay results from PubChem BioAssay.
Inconclusive results are not listed. Calls of active or inactive are those of the source. Rule as the data show it, unless noted: active = percent of DMSO control GFP below about 86%; inactive = the rest, inconclusive results apart.

How the values were obtained:
[1] = rapamycin-like changes in RPL19A-GFP expression – cell-based, S. cerevisiae, multiplex flow cytometry, primary screen (AID 1862);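 also: lower values mimic rapamycin by blocking the RPL19A rise seen in DMSO cells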; details: S. cerevisiae RPL19A-GFP strain, flow cytometry fluorescence, 3 h; at 10 µM; stronger effect = lower value
[2] = TOR pathway GLN3 branch reporter MEP2-GFP changes – S. cerevisiae, multiplex flow cytometry, primary screen (AID 1867;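 active = GFP response, as percent of the DMSO control, above the screen-wide mean plus 3 SD, about 139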;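 also: median GFP channel fluorescence of barcode-gated MEP2-GFP cells measured by flow cytometry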); details: S. cerevisiae MEP2-GFP strain, 3 h, at 10 µM, stronger effect = higher value, 100% means same as DMSO wells
[3] = TOR pathway RTG branch CIT2 reporter changes – S. cerevisiae, GFP fusion, multiplex flow cytometry, primary screen (AID 1870;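 active = percent response above a set limit, the screen-wide mean plus 3 SD, cut at about 130% in these data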;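 also: barcoded CIT2-GFP strain pooled with four other GFP strains with rapamycin as positive control; median GFP fluorescence per well over plate mean of DMSO wells so 100% = DMSO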); details: S. cerevisiae CIT2-GFP expression, 3 h, at 10 µM, stronger effect = higher value
[4] = TOR pathway LAP4-GFP level changes – S. cerevisiae, multiplex flow cytometry, primary screen (AID 1873;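 active = GFP signal, as percent of the solvent control, above the screen mean plus 3 SD, about 149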); details: S. cerevisiae LAP4-GFP expression, 3 h, at 10 µM, stronger effect = higher value
[5] = yeast AGP1-GFP level changes, GLN3 branch – cell-based, multiplex flow cytometry, S. cerevisiae, primary screen (AID 1887;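 active = GFP signal above the screen-wide mean plus 3 SD, that is over about 124.5% of the solvent control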;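 also: AGP1-GFP fusion strain of S. cerevisiae within a five-strain barcoded multiplex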); details: 3 h, at 10 µM, stronger effect = higher value
[6] = reduced mouse 2C T cell binding to pMHC/ICAM-1 vesicles – MLPCN validation set, flow cytometry, LFA-1/ICAM-1 modulator project, pilot screen (AID 2523;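 active = response below a set limit, under 55% cells CD8-positive and vesicle-bound, and CD8 cells' 90th-percentile brightness under 279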;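 as to vesicle binding response: mean PE anti-B7-1 fluorescence of CD8+ cells relative to row control; 100% = QL9-loaded vesicles with DMSO vehicle in the same plate row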); details: 2C mouse CD8+ T cells, at 7 µM, stronger effect = lower value; double positive events: measured here: CD8+/vesicle+ event percentage
[7] = molecular target: Integrin beta-1 (Homo sapiens) + Integrin alpha-4 (Homo sapiens) (UniProt P13612+P05556); assay: alpha4beta1 integrin LIBS antibody binding reduction – U937 cells, HUTS-21 mAb, flow cytometry, validation set, VLA-4 allosteric modulator project, pilot screen (AID 2674;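 active = inhibition above 50%, about 3 SD of the validation set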;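 also: antibody binding induced by the VLA-4 ligand LDV present at three times its Kd; 0% = LDV ligand with antibody and no compound and 100% = antibody without LDV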); details: HUTS-21 LIBS mAb binding, at 6.7 µM, stronger effect = higher value, binding induced by LDV ligand
Chain of Integrin beta-1 (Homo sapiens) + Integrin alpha-4 (Homo sapiens) (P05556 whole entry, looked up): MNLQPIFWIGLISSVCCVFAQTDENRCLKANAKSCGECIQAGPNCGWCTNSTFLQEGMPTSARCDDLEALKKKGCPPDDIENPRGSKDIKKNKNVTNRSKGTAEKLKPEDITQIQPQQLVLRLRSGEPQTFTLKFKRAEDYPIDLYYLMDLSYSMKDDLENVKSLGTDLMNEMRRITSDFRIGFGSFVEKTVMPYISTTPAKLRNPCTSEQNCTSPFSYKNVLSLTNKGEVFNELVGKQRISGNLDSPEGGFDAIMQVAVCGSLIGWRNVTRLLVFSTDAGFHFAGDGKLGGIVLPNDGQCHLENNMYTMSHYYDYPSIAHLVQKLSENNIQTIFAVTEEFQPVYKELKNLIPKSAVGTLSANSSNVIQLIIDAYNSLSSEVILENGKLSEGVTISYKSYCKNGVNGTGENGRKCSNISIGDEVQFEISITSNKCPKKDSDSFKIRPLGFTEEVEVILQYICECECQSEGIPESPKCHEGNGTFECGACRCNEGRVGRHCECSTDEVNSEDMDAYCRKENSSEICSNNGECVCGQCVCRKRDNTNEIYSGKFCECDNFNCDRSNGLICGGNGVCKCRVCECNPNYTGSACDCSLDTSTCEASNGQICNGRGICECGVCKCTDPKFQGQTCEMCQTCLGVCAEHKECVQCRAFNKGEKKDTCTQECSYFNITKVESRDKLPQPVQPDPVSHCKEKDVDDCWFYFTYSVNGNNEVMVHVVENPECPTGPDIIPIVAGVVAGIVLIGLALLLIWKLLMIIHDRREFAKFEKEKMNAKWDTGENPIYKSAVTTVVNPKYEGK
Chain of Integrin beta-1 (Homo sapiens) + Integrin alpha-4 (Homo sapiens) (P13612 whole entry, looked up): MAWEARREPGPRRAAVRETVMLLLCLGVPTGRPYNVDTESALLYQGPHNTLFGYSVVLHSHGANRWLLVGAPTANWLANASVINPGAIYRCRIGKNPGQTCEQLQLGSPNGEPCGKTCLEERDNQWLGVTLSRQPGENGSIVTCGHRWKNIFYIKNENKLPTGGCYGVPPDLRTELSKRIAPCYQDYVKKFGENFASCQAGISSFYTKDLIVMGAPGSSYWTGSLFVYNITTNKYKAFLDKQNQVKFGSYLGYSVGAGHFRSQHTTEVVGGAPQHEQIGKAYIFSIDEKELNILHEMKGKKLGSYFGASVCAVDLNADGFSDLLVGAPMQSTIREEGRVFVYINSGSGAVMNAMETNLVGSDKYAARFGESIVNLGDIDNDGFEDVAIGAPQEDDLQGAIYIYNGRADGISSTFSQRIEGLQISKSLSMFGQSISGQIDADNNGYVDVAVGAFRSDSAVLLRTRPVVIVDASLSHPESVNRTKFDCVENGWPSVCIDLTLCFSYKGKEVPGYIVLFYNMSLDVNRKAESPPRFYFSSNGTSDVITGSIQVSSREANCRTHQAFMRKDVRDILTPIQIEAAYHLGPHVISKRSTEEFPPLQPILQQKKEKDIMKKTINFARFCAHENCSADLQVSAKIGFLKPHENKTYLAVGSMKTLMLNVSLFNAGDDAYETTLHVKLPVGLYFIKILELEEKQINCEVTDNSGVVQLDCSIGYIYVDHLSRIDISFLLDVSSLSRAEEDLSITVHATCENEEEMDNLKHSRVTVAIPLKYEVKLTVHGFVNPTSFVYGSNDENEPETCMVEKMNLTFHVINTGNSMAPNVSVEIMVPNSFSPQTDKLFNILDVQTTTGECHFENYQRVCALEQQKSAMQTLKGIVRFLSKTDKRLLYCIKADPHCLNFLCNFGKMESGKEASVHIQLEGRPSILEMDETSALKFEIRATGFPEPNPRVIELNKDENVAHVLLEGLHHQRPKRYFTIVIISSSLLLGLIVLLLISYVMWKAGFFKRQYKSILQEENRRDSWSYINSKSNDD

[8] = calorie-restriction mimetic ROS inhibitors, yeast – validation compound set, pilot screen (AID 2706;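 active = superoxide response below 65% of plate, a cut near 3 SD across the whole screen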;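 also: yeast exposed to compound for one week at 30 degrees C before staining; 100% = mean of all compound wells on the same plate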); details: S. cerevisiae aging, superoxide DHE fluorescence; at 10 µM, stronger effect = lower value
[9] = molecular target: Beta-adrenergic receptor kinase 1 (Homo sapiens) (UniProt P25098); assay: GRK2 binders displacing RNA aptamer, biochemical, validation, human GRK2, bead flow cytometry (AID 488806;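 active = aptamer binding inhibition above 30%, about 3 SD of noise from non-fluorescent compounds; inactive = inhibition at or below 30%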); details: bead-bound GRK2, FAM-aptamer displacement, at 10 µM, stronger effect = higher value
Chain of Beta-adrenergic receptor kinase 1 (Homo sapiens) (P25098 whole entry, looked up): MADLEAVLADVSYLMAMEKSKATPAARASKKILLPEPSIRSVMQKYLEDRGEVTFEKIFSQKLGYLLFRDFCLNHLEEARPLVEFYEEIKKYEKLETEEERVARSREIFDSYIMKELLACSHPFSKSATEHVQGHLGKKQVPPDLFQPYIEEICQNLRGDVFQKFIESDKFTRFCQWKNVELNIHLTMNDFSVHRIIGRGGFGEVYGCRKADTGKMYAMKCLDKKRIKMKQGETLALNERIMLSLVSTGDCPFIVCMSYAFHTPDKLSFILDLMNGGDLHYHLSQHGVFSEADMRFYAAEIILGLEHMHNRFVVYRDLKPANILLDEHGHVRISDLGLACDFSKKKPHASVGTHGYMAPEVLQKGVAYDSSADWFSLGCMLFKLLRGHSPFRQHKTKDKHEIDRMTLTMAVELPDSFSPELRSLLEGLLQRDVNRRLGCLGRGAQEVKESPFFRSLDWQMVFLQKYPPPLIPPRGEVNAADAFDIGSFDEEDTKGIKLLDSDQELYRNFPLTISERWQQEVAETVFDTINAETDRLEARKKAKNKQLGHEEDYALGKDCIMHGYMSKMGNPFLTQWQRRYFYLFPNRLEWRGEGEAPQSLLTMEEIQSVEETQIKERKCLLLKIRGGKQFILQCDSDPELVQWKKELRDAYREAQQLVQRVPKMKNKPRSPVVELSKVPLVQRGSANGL

[10] = molecular target: AP-2 complex subunit beta (Homo sapiens) (UniProt P63010); assay: beta-arrestin/AP2 interaction blockers – biochemical, validation set, GST-AP2 beads, flow cytometry, pilot screen (AID 504541;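 active = inhibition above 54%, about 3 SD of non-fluorescent compounds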;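 also: AP2 carries R879A mutation and is captured from E. coli lysate; bead-bound FITC arrestin peptide fluorescence measuring arrestin peptide binding to AP2; 0% = DMSO wells and 100% = excess unlabeled arrestin peptide control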); details: FITC arrestin peptide, at 10 µM, stronger effect = higher value, AP2 beta2 appendage fragment, R879A mutant
Chain of AP-2 complex subunit beta (Homo sapiens) (P63010 whole entry, looked up, the tested form may be a part, one chain of several): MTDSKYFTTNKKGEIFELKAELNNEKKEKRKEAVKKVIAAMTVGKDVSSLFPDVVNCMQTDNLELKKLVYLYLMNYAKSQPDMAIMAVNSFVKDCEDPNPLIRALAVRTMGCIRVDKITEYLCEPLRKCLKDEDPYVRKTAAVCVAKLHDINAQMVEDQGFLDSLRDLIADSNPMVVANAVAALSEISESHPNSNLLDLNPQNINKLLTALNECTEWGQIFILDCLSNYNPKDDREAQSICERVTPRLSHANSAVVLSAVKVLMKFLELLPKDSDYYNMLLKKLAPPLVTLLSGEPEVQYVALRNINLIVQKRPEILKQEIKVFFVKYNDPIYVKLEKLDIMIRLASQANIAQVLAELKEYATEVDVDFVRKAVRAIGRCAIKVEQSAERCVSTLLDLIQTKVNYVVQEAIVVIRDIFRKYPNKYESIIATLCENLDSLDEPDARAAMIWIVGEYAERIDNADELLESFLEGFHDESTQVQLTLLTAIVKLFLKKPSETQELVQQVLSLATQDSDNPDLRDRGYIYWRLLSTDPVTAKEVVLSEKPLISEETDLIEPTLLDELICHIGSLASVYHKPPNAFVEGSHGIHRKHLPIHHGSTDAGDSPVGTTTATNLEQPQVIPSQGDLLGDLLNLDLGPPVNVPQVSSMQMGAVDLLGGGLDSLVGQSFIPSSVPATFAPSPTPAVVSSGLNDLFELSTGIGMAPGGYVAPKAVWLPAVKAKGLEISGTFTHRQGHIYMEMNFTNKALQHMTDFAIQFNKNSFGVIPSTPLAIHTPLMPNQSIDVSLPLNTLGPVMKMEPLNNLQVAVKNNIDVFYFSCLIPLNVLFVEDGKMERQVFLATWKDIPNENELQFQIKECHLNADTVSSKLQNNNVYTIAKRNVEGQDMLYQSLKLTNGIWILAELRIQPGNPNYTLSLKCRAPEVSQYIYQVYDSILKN

[11] = cytosolic pH regulators acting via V-ATPase – S. cerevisiae, pHLuorin, HTS validation (AID 504600; in the data active = response above about 15%;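 also: plate controls were DMSO for no effect and reference compound for full effect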); details: V-ATPase proton transport, at 10 µM, stronger effect = higher value
[12] = tested on: anti-desmoglein-3 scFv antibody binding to human DSG3; assay: blockers of pathogenic pemphigus antibody–desmoglein-3 binding – biochemical, validation compound set, bead-based, flow cytometry, pilot screen (AID 588368;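 active = binding below the plate cutoff, the plate median minus 3 SD, with a reading above zero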;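 also: signal is the median channel fluorescence of bead-bound GFP antibody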); details: Protein G beads, DSG3-Fc, scFv-GFP binding, at 10 µM, stronger effect = lower value
[13] = Nile Red efflux blockade in pump-expressing yeast – validation compound set, multiplex, phenotypic, pilot screen (AID 588506;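 active = efflux inhibition above 0.42, the validation set average plus 4 SD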;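 also: Nile Red retained in cells so higher fluorescence means more efflux inhibition; 0 = negative control wells and 1 = enniatin B 25 µM full block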); details: S. cerevisiae pump-expressing triplex, Nile Red efflux flow cytometry; at 10 µM; stronger effect = higher value; the pumps come from Candida albicans
[14] = molecular target: ATP-binding cassette sub-family B member 6 (Homo sapiens) (UniProt Q9NP58); assay: blockers of ABCB6-driven porphyrin uptake – K562-ABCB6 cells, flow cytometry, validation set, pilot screen (AID 588550;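 active = inhibition above the screen-wide mean plus 3 SD, about 51%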;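 also: 0% = DMSO wells and 100% = benzethonium chloride 70 µM positive control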); details: K562-ABCB6 porphyrin accumulation, 1 h, at 10 µM, stronger effect = higher value
Chain of ATP-binding cassette sub-family B member 6 (Homo sapiens) (Q9NP58 whole entry, looked up): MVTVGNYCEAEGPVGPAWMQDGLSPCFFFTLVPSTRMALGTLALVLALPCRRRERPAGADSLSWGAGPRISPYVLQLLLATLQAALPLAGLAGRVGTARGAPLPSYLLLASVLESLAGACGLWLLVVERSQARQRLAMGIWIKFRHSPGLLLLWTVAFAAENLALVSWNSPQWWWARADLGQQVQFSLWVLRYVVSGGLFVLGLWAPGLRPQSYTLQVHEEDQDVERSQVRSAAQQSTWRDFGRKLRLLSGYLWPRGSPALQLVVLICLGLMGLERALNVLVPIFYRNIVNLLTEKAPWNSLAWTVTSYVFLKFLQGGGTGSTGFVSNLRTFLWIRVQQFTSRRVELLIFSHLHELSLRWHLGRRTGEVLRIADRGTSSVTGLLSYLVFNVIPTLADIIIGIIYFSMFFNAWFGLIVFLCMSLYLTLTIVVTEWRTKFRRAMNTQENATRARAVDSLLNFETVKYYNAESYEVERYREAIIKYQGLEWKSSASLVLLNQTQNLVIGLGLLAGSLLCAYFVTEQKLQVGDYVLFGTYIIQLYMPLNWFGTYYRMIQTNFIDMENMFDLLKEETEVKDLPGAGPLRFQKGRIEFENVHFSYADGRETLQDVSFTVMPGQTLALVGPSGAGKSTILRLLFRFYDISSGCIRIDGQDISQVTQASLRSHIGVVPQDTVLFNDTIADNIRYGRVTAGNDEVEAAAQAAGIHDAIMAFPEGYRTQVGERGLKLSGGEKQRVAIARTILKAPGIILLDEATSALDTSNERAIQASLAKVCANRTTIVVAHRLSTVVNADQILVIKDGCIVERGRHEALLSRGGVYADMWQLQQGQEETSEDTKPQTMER

[15] = AML differentiation inducers, ER-HoxA9 marrow cells – cell-based, GFP/MAC1 double positive, flow cytometry, validation set, primary screen (AID 588685;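 active = differentiation response of at least 50%, scaled between solvent and reference control, from cells with both markers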;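 also: compound exposure lasts four days before antibody staining and flow analysis; 0% = DMSO wells and 100% = 5 µM fulvestrant positive control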); details: stronger effect = higher value, normalized: vehicle 0, fulvestrant 100

SMILES	percent of DMSO control GFP [1]	GFP response vs DMSO [2]	percent response of DMSO control [3]	GFP response vs DMSO [4]	GFP response, % of DMSO [5]	double positive events [6] [%]	vesicle binding response [6]	inhibition [7]	superoxide response (% of plate) [8]	aptamer binding inhibition [9]	inhibition [10]	response [11]	binding (% of control) [12]	efflux inhibition (fraction of control) [13]	inhibition [14]	differentiation response [15]
CC(C)NCC(O)COc1ccc(CCOCC2CC2)cc1 (stereo not given)	103% (inactive)	102% (inactive)	109% (inactive)	111% (inactive)	108% (inactive)	63.7	215% (inactive)	-10.5% (inactive)	93.3% (inactive)	-6% (inactive)	-20.5% (inactive)	9.7% (inactive)	103% (inactive)	0.03 (inactive)	-3% (inactive)	7.13% (inactive)
CN1CCC(=C2c3ccccc3C=Cc3ccccc32)CC1	98.8% (inactive)	99.9% (inactive)	105% (inactive)	104% (inactive)	99.7% (inactive)	62.8	194% (inactive)	13.8% (inactive)	88.8% (inactive)	-3% (inactive)	24.3% (inactive)	-5.41% (inactive)	97.2% (inactive)	-0.09 (inactive)	8% (inactive)	-29.3% (inactive)
OC(CCN1CCCCC1)(c1ccccc1)C1CCCCC1 (stereo not given)	107% (inactive)	102% (inactive)	108% (inactive)	106% (inactive)	105% (inactive)	40.6	185% (inactive)	0% (inactive)	97.3% (inactive)	-3% (inactive)	-9.7% (inactive)	-2.57% (inactive)	108% (inactive)	-0.05 (inactive)	5% (inactive)	-8.27% (inactive)
COc1cc2c(cc1OC)-c1cc(OCc3ccccc3Cl)nc(=O)n1CC2	98.8% (inactive)	98.9% (inactive)	101% (inactive)	99.4% (inactive)	97.5% (inactive)	57.7	172% (inactive)	9.09% (inactive)	97.5% (inactive)	4% (inactive)	4.7% (inactive)	-7% (inactive)	99.8% (inactive)	0.06 (inactive)	4% (inactive)	-18% (inactive)
CCOc1cccc(N2C(=O)CC(N(CCc3ccc(OC)c(OC)c3)C(=O)CC)C2=O)c1 (stereo not given)	101% (inactive)	105% (inactive)	104% (inactive)	98.4% (inactive)	100% (inactive)	59.7	184% (inactive)	0% (inactive)	94% (inactive)	2% (inactive)	27.3% (inactive)	-1.88% (inactive)	100% (inactive)	-0.2 (inactive)	5% (inactive)	-18% (inactive)
COC(=O)c1cc(-c2ccc(C)o2)nc2ccccc12	101% (inactive)	95.9% (inactive)	93.9% (inactive)	109% (inactive)	78.2% (inactive)	45.1	76.1% (inactive)	-21.7% (inactive)	109% (inactive)	5% (inactive)	3.96% (inactive)	2% (inactive)	108% (inactive)	0.94 (active)	10% (inactive)	-8.27% (inactive)
CCOC(=O)c1cnc2ccccc2c1NCCO	108% (inactive)	99.9% (inactive)	109% (inactive)	102% (inactive)	103% (inactive)	61.1	186% (inactive)	1.62% (inactive)	98.1% (inactive)	0% (inactive)	-2.19% (inactive)	5.12% (inactive)	99.8% (inactive)	-0.12 (inactive)	7% (inactive)	-18% (inactive)
Clc1ccc2c(c1)C(N1CCNCC1)=Nc1ccccc1O2	107% (inactive)	106% (inactive)	109% (inactive)	101% (inactive)	105% (inactive)	64	200% (inactive)	-42.2% (inactive)	103% (inactive)	-1% (inactive)	24.4% (inactive)	-1.95% (inactive)	101% (inactive)	-0.47 (inactive)	7% (inactive)	-8.27% (inactive)
CC(C)OC(=O)CC1C(=O)NCCN1C(=S)NC(=O)c1cccs1 (stereo not given)	98.1% (inactive)	86.7% (inactive)	107% (inactive)	98.4% (inactive)	107% (inactive)	63.2	190% (inactive)	10% (inactive)	87.2% (inactive)	-2% (inactive)	-4.49% (inactive)	2.24% (inactive)	104% (inactive)	-0.2 (inactive)	8% (inactive)	0% (inactive)
COc1ccc(CCNC(=S)NC(=O)/C=C/c2ccc(C)cc2)cc1OC	101% (inactive)	107% (inactive)	106% (inactive)	103% (inactive)	95.4% (inactive)	51.6	136% (inactive)	3.49% (inactive)	98.2% (inactive)	2% (inactive)	13.3% (inactive)	-1.1% (inactive)	106% (inactive)	0.22 (inactive)	4% (inactive)	-8.27% (inactive)
CCCC1O[C@@H]2C[C@H]3[C@@H]4CCC5=CC(=O)C=C[C@]5(C)[C@H]4[C@@H](O)C[C@]3(C)[C@]2(C(=O)CO)O1 (stereo not given in full)	100% (inactive)	108% (inactive)	108% (inactive)	100% (inactive)	106% (inactive)	58.8	217% (inactive)	4.42% (inactive)	103% (inactive)	4% (inactive)	42.5% (inactive)	-0.18% (inactive)	104% (inactive)	0.1 (inactive)	0% (inactive)	6.26% (inactive)
CN(C)CCC(c1ccc(Br)cc1)c1ccccn1 (stereo not given)	103% (inactive)	101% (inactive)	94.9% (inactive)	97.4% (inactive)	100% (inactive)	56.9	182% (inactive)	36.1% (inactive)	106% (inactive)	2% (inactive)	-4.8% (inactive)	2.41% (inactive)	103% (inactive)	0.18 (inactive)	12% (inactive)	-1.82% (inactive)
COc1ccc2nc(Nc3nc(CSc4ccc(C)cc4)cc(=O)[nH]3)nc(C)c2c1	99% (inactive)	103% (inactive)	98.8% (inactive)	90.3% (inactive)	104% (inactive)	63.5	217% (inactive)	8.15% (inactive)	104% (inactive)	0% (inactive)	8.24% (inactive)	-0.97% (inactive)	103% (inactive)	-0.43 (inactive)	6% (inactive)	-24.4% (inactive)
CCNC(=S)Nc1ccc(OC(F)(F)F)cc1	105% (inactive)	107% (inactive)	102% (inactive)	103% (inactive)	98.7% (inactive)	60.6	166% (inactive)	-1.17% (inactive)	93.5% (inactive)	1% (inactive)	43.4% (inactive)	-22.5% (inactive)	101% (inactive)	-0.05 (inactive)	-3% (inactive)	11.1% (inactive)
CCOc1cc(C)cc2oc(=O)cc(-c3ccccc3)c12	99.5% (inactive)	105% (inactive)	92% (inactive)	123% (inactive)	92.8% (inactive)	54.7	138% (inactive)	-5.84% (inactive)	88.9% (inactive)	4% (inactive)	14.1% (inactive)	8.03% (inactive)	102% (inactive)	0.18 (inactive)	5% (inactive)	-16.4% (inactive)
O=S(=O)(NCCCCCNS(=O)(=O)c1ccccc1)c1ccccc1	104% (inactive)	105% (inactive)	95.9% (inactive)	92.3% (inactive)	92.8% (inactive)	57.2	127% (inactive)	-13.3% (inactive)	104% (inactive)	-3% (inactive)	3.03% (inactive)	1.49% (inactive)	103% (inactive)	0.56 (active)	10% (inactive)	-11.5% (inactive)
CCN(CC)C(=O)c1ccc(O)c(OC)c1	94.2% (inactive)	102% (inactive)	98.8% (inactive)	102% (inactive)	102% (inactive)	53.9	118% (inactive)	25.9% (inactive)	89% (inactive)	0% (inactive)	-2.62% (inactive)	0.77% (inactive)	101% (inactive)	0.29 (inactive)	15% (inactive)	-9.89% (inactive)
N#Cc1c2c(c(-c3ccccc3)[nH]c1=O)CCCC2	102% (inactive)	98.9% (inactive)	103% (inactive)	85.3% (inactive)	100% (inactive)	56.8	158% (inactive)	-7.7% (inactive)	94% (inactive)	3% (inactive)	-4.92% (inactive)	-1.34% (inactive)	98.8% (inactive)	-0.05 (inactive)	5% (inactive)	-22.8% (inactive)
COC(=O)c1[nH]c2ccccc2c1NC(=O)CN1CCN(C/C=C/c2ccccc2)CC1	108% (inactive)	106% (inactive)	99.8% (inactive)	88.3% (inactive)	96.1% (inactive)	55.6	154% (inactive)	-42.2% (inactive)	98% (inactive)	0% (inactive)	3.15% (inactive)	3.35% (inactive)	108% (inactive)	0.25 (inactive)	8% (inactive)	-13.1% (inactive)
O=C(c1ccc(-c2ccccc2)c(F)c1)C1CCCN(C(=O)c2cncs2)C1 (stereo not given)	100% (inactive)	103% (inactive)	95.9% (inactive)	108% (inactive)	91.8% (inactive)	49.8	157% (inactive)	11.9% (inactive)	132% (inactive)	7% (inactive)	-11% (inactive)	13.7% (inactive)	101% (inactive)	-0.47 (inactive)	9% (inactive)	-14.7% (inactive)
